aSyn 5UTR act: Activators working through SNCA 5'UTR binding (MLPCN) | alpha-synuclein 5'UTR reporter, activators screen | activity score, % (tested at 7.5 µM), hits read low | 300,000 compounds, 7.1% hits; in the data active means activity score below about -60%
An asterisk follows results filed as active. Only a sample is shown.

SMILES	aSyn 5UTR act
COc1cc(C(=O)N/N=C/c2ccc3c(c2)c2ccccc2n3C)ccc1O	-117.0*
O=C(CSc1ccc(Cl)cc1)Nc1cccc(-c2nc3ccccc3[nH]2)c1	-89.3*
O=C(NCC(=O)N1CCc2ccccc2C1)c1ccccc1Cl	-101.1*
O=C(Nc1ccccc1C(=O)NCCc1ccccc1)c1cnccn1	-68.4*
Cc1ccc(CNC(=O)Nc2ccccc2)c(C)c1	-153.4*
COc1cc2c(cc1NC(=O)c1ccccc1F)CCCC2	-270.3*
COCCN(CCOC)c1ncnc2c1cnn2-c1ccc(Cl)cc1	-138.8*
O=C(/C=C/Nc1ccccc1)c1ccc(Oc2ncccn2)cc1	-243.5*
CSc1ccccc1OCc1cc(C(=O)NC(C)c2cnn(C)c2)no1 (stereo not given)	-61.7*
O=C(N/N=C/c1ccccc1F)NC12CC3CC(CC(C3)C1)C2	-114.8*
COc1ccc2c(/C=N/Nc3ccc(C(=O)O)cc3)c[nH]c2c1	-134.8*
O=C(/C=C/c1cccc([N+](=O)[O-])c1)Nc1ccc(Cl)cn1	-92.0*
COc1ccc(/C=C/C(=O)NC(=S)N2CCOCC2)cc1	-83.7*
CCCN=Cc1sc2ccc(OCC)cc2c1O	-126.5*
N#CC1=C(N)OC2=C(CC/C2=C\c2ccccc2)C1c1ccccc1 (stereo not given)	-63.0*
CSCCNC(=O)c1ccc2nc(C3CCCCC3)oc2c1	-66.5*
CCOc1ccc(/C=N/n2c(C)nc3ccccc3c2=O)cc1	-66.7*
COc1ccc(C2=NCN(c3ccc(C)cc3)C(=S)N2)cc1	-138.1*
Cc1cc(-c2nc3ncccc3o2)ccc1NC(=S)NC(=O)c1ccco1	-67.0*
CSc1ccc(C2C(C(=O)c3ccco3)=C(O)C(=O)N2c2nnc(SC)s2)cc1 (stereo not given)	-62.0*
c1ccc2c(CCNc3ncnc4nc[nH]c34)cccc2c1	-91.7*
O=C(/C=C\Nc1ccc2c(c1)OCO2)c1ccccn1	117.6
COc1ccc(-c2nc(-c3ccccn3)no2)cc1	107.4
Cc1cccc(NC(=O)c2cc(=O)c3ccccc3o2)c1	-66.6*
Cc1ccc(-c2csc(N=C(N)N)n2)c(C)c1	-94.2*
SMILES	aSyn 5UTR act
COc1ccc(/C(N)=N/OC(=O)c2cccc([N+](=O)[O-])c2C)cc1	-113.1*
CC(=O)Nc1cccc(NC(=O)C(=O)c2cn(CC(=O)N3CCCCC3)c3ccccc23)c1	-121.5*
O=C(OCC(=O)c1c[nH]c2ccccc12)c1ccc(Br)o1	-129.7*
Oc1ccccc1C1=Nc2nc3ccccc3n2C(c2ccccc2)C1 (stereo not given)	-213.5*
CCOC(=O)c1c(-c2ccc(-c3ccccc3)cc2)csc1NC(=O)CNCCN(C)C	100.6
Cc1cccc(C(=O)N2CCCC(c3nc(-c4ccc(C)o4)no3)C2)c1 (stereo not given)	-145.0*
O=[N+]([O-])c1cccc(N/N=C/c2cc([N+](=O)[O-])ccc2O)c1	-69.6*
O=C(N1CCOCC1)N1CCN(c2nc(-c3ccccc3)cs2)CC1	-77.4*
O=C(Nc1ccc(N2CCCC2)c(Cl)c1)c1ccco1	-113.2*
O=C(CCNc1ccc(Cl)cc1)c1cccs1	-89.3*
COc1cc(C=C(c2nc3ccccc3s2)c2nc3ccccc3s2)cc(OC)c1O	-98.0*
CCCOc1ccc(/C=N/Nc2cccc([N+](=O)[O-])c2)c(O)c1	-164.3*
Cn1nc(-c2ccccc2)nc1-c1ccccc1	-65.5*
COc1ccc(C=C(c2nc3ccccc3s2)c2nc3ccccc3s2)cc1O	-281.1*
Cc1ccc(NC(=O)c2ccc(OC(=O)C(C)Oc3ccc(Cl)cc3C)cc2)cc1 (stereo not given)	-127.9*
COc1ccc(-c2cc(C(=O)Nc3ccc(C(N)=O)cc3)c3ccccc3n2)cc1OC	-99.0*
Cn1c(C(=O)Nc2ccc3c(c2)OCCO3)cc2sccc21	-86.6*
O=C(Nc1ccc(N2CCN(C(=O)c3ccc(Cl)cc3)CC2)cc1)c1ccc([N+](=O)[O-])o1	119.6
Cn1nnnc1SCc1ccc(C(=O)Nc2ccc(Br)cc2)cc1	-185.7*
N/C(=N\OC(=O)Cc1ccc(Cl)cc1)c1ccccn1	-153.7*
Cc1ccc(NC(=O)ON=C2CCCC2)cc1	-204.9*
O=C1C(Nc2ccccc2)=C2CCCC=C2N1c1ccccc1	-163.2*
c1ccc(CSc2nnc(Cc3ccccc3)o2)cc1	-71.4*
CC(=O)Oc1ccc2occ(C(=O)c3cccs3)c2c1	-175.1*
COc1cc(/C=N/NC(N)=S)cc(Br)c1OCc1ccccc1F	-74.0*
SMILES	aSyn 5UTR act
Cc1cccc(C=Nc2ccccc2C(N)=O)c1	-69.8*
COCCNC(=O)/C(C#N)=C/c1ccc(OCc2ccc(F)cc2)cc1	-73.4*
O=[N+]([O-])c1cccn2cc(-c3ccc(Br)cc3)nc12	-315.3*
O=C(NCc1cccnc1)c1c[nH]c2cc3c(cc2c1=O)OCCO3	-123.3*
CC(=O)NC(c1ccccc1)c1nc2ccccc2[nH]1 (stereo not given)	-64.5*
C=CCNC(=O)c1c(Br)cnn1-c1ccc(C)cc1	-87.8*
Cc1ccc(O)c(-c2cc(-c3ccccc3F)[nH]n2)c1	-114.7*
CCOc1cccc2sc(NC(=O)c3ccc(Br)s3)nc12	-81.2*
c1cncc(CSc2ccc(-c3ccc4c(c3)OCO4)nn2)c1	-109.1*
CNc1oc(-c2ccc(Cl)cc2)nc1C#N	-172.7*
CCCOC(=O)c1sc2nc3c(cc2c1N)C(=O)CCC3	-152.2*
CSc1nnc(-c2ccc(Cl)cc2Cl)o1	-120.4*
Cc1cc2ccccn2c1C(=O)c1ccc([N+](=O)[O-])o1	-147.3*
C=CCOc1ccc(C(=O)Nc2ccc(OCC)cc2)cc1	-70.1*
CC(C)COc1ccc(-c2nnc(-c3ccco3)o2)cc1	86.1
O=C(/C=C/c1ccco1)NC1=NCCS1	-108.2*
CCCCOC(=O)c1cc(-c2ccc(/C=N/n3cnnc3)o2)ccc1Cl	-74.2*
O=C(N/N=C/c1ccccc1O)c1cccc(C(F)(F)F)c1	82.4
O=C(NCCc1ccccn1)c1ccc2nc(Cc3ccccc3F)oc2c1	-111.4*
CC(=O)NCCc1nc2cc(NC(=O)c3ccccc3Cl)ccc2n1C	-61.9*
CCc1nnc(NC(=O)c2ccc(-c3ccccc3F)o2)s1	-65.0*
Cc1ccnc(NC(=O)c2cccc3ccccc23)c1	-63.3*
O=C(NCCc1ccccc1)c1ccncc1	-145.7*
CCCCCCC#Cc1ccc2c(c1)COc1c3ccccc3nn1-2	-141.1*
Cc1cccnc1NC(=S)Nc1ccc(F)cc1F	-74.4*
SMILES	aSyn 5UTR act
O=C(NCc1ccccc1)c1cc(-c2cccc(O)c2)on1	-65.9*
Cn1c(=O)c2c(nc(NCc3ccco3)n2C/C=C/c2ccccc2)n(C)c1=O	90.4
COc1ccc2nc(NC(=O)C3CCCO3)sc2c1 (stereo not given)	-86.9*
O=C(Cc1ccccc1F)Nc1ccc2c(c1)CCC2	-169.3*
COC(=O)c1ccc(/C=N\N2CCN(c3ccccc3)CC2)cc1	-126.6*
Clc1ccc2c(c1)[C@H]1OCC[C@H]1[C@@H](c1ccco1)N2	-167.7*
NC(=O)c1ccsc1NC(=O)c1cccs1	-164.5*
O=C(NCCc1ccccc1)Nc1cccc(Cl)c1	-87.9*
O=c1ccc2ccc(OCc3ccccc3)cc2o1	-80.3*
COc1ccc(-c2nnc3sc(C4CCCCC4)nn23)cc1OC	65.3
N/C(Cc1cccs1)=N\OC(=O)COc1ccccc1	-77.3*
Cc1csc(NC(=O)c2ccc(N3CCCC3=O)cc2)n1	101.0
